Values joined by “and” are separate entries in the source; they are usually repeats but may differ in a detail not shown here. Equal entries are not always repeated. In all, about 5,500 compounds went through this assay and about 2,000 (36%) were called active. Not shown: some 18% with an inconclusive outcome. Rule as the data show it: active = normalized growth mostly below about 0.91 (no sharp cut-off); inconclusive = no clear call, values can overlap the other calls; inactive = mostly above about 0.92. The list shows a part of the results.
Test: chemical genetic growth profiling, strain panel (AID 1159580);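 also: tested at 20 µM; growth read once vehicle control cultures reached saturation at 30 °C; 1 = growth at the plate median or of vehicle wells; lower values mean less growth of the strain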
Details: S. cerevisiae deletion strains, growth OD

Measured: normalized growth

NC(=O)c1cc[n+](CC2=C(C(=O)O)N3C(=O)C(NC(=O)C(c4ccccc4)S(=O)(=O)[O-])C3SC2)cc1 (centres undefined)
inactive: locus YAL013W, strain DEP1, hits give low values 0.983 | locus YAL021C, strain ccr4, hits give low values 1.01 | locus YAL026C, strain drs2, hits give low values 0.997 | locus YAL030W, strain snc1, hits give low values 1.01 | locus YBL061C, strain skt5, hits give low values 0.994 | locus YBR009C, strain hhf1, hits give low values 1.02 | locus YBR021W, strain FUR4, hits give low values 0.97 | locus YBR023C, strain chs3, hits give low values 0.997 | locus YBR171W, strain sec66, hits give low values 1 | locus YBR229C, strain ROT2, hits give low values 0.989 | locus YBR231C, strain swc5, hits give low values 1 | locus YBR279W, strain paf1, hits give low values 0.993 | locus YCL011C, strain gbp2, hits give low values 1.02 | locus YCL016C, strain dcc1, hits give low values 1.01 | locus YCL029C, strain bik1, hits give low values 0.992 | locus YCL069W, strain vba3, hits give low values 1.02 | locus YCR088W, strain abp1, hits give low values 0.987 | locus YDL005C, strain med2, hits give low values 0.998 | locus YDL035C, strain GPR1, hits give low values 0.989 | locus YDL040C, strain nat1, hits give low values 1 | locus YDL074C, strain BRE1, hits give low values 1.02 | locus YDL101C, strain DUN1, hits give low values 0.994 | locus YDL134C, strain PPH21, hits give low values 0.973 | locus YDL185W, strain tfp1, hits give low values 0.995 | locus YDL192W, strain arf1, hits give low values 0.984 | locus YDR001C, strain nth1, hits give low values 0.99 | locus YDR069C, strain doa4, hits give low values 0.98 | locus YDR101C, strain arx1, hits give low values 1 | locus YDR137W, strain rgp1, hits give low values 1.02 | locus YDR150W, strain NUM1, hits give low values 0.988 | locus YDR159W, strain sac3, hits give low values 0.997 | locus YDR162C, strain NBP2, hits give low values 0.981 | locus YDR195W, strain ref2 0.988 | locus YDR297W, strain sur2, hits give low values 1 | locus YDR318W, strain mcm21, hits give low values 0.986 | locus YDR334W, strain swr1, hits give low values 0.994 | locus YDR335W, strain msn5, hits give low values 0.984 | locus YDR388W, hits give low values 0.992 | locus YDR392W, strain spt3, hits give low values 1.04 | locus YDR502C, strain sam2, hits give low values 0.987 | locus YEL003W, strain gim4, hits give low values 0.985 | locus YEL037C, strain rad23, hits give low values 0.999 | locus YEL061C, strain CIN8 (second series), hits give low values 0.99 | locus YEL061C, strain CIN8, hits give low values 0.994 | locus YER015W, strain faa2, hits give low values 1.02 | locus YER016W, strain bim1, hits give low values 0.99 | locus YER110C, hits give low values 0.986 | locus YER111C, strain swi4, hits give low values 0.995 | locus YER155C, strain BEM2 (second series), hits give low values 0.986 | locus YER155C, strain BEM2, hits give low values 0.978 | locus YER167W, strain BCK2, hits give low values 0.98 | locus YFR010W, strain ubp6, hits give low values 0.974 | locus YGL078C, strain dbp3, hits give low values 0.988 | locus YGL086W, strain mad1, hits give low values 0.978 | locus YGL167C, strain pmr1, hits give low values 0.984 | locus YGL173C, strain kem1, hits give low values 1.01 | locus YGL227W, strain vid30, hits give low values 1.01 | locus YGL240W, strain doc1, hits give low values 0.997 | locus YGL248W, strain PDE1, hits give low values 0.976 | locus YGL253W, strain hxk2, hits give low values 0.992 | locus YGR078C, strain PAC10, hits give low values 1.01 | locus YGR135W, strain pre9, hits give low values 0.957 | locus YGR229C, strain SMI1, hits give low values 0.958 | locus YGR252W, strain gcn5, hits give low values 0.937 | locus YHR013C, strain ard1, hits give low values 1 | locus YHR027C, strain rpn1, hits give low values 1.01 | locus YHR030C, strain SLT2, hits give low values 0.986 and 1.08 | locus YHR079C, strain IRE1 (second series), hits give low values 0.996 | locus YHR079C, strain IRE1, hits give low values 1.11 | locus YHR094C, strain hxt1, hits give low values 0.984 | locus YHR129C, strain ARP1, hits give low values 0.988 | locus YHR142W, strain chs7, hits give low values 0.993 | locus YHR200W, strain rpn10, hits give low values 0.986 | locus YIL066C, strain RNR3, hits give low values 0.995 | locus YIL073C, strain SPO22, hits give low values 0.96 | locus YIL125W, strain kgd1, hits give low values 0.992 | locus YIR030C, strain dcg1, hits give low values 0.99 | locus YJL092W, strain hpr5, hits give low values 0.995 | locus YJL095W, strain BCK1 (second series), hits give low values 0.99 | locus YJL095W, strain BCK1, hits give low values 1.02 and 1.05 | locus YJL115W, strain asf1, hits give low values 0.988 | locus YJL129C, strain trk1, hits give low values 0.962 | locus YJL134W, strain LCB3, hits give low values 0.985 | locus YJL154C, strain vps35, hits give low values 0.998 | locus YJL164C, strain tpk1, hits give low values 1.02 | locus YJL166W, strain qcr8, hits give low values 1 | locus YJL168C, strain set2, hits give low values 0.998 | locus YJL187C, strain SWE1 (second series), hits give low values 1.01 | locus YJR043C, strain POL32, hits give low values 0.993
